Screening data deposited in PubChem BioAssay by National Center for Advancing Translational Sciences (NCATS).
A selection: hits, their analogues and other compounds. The true share with any hit is near 8%.
SW480 rereplic – DNA re-replication induction in SW480 cells. SW480 DNA re-replication, Hoechst DNA content imaging, 48 h. Potency, µM (doses to about 46.1 µM), without a hit: top-dose re-replication activation, most hits filed as activators. hit rate 1.8% among 340,000. AID 624297; note: % of control where 0% means no effect; nearly all actives have a fitted effect of over 55% in size
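Treated cells incubate 48 hr (37 C, 5% CO2), are stained 40 min with Hoechst, and nuclear fluorescence is enumerated; a rise in nuclei with high DNA signal marks re-replication.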
KB-V1 cytotox – KB-V1 MDR subline cytotoxicity. KB-V1 MDR cells viability, CellTiter-Glo, 72 h. Potency, µM (top dose mostly 46.1 µM), actives largely listed as cytotoxic. hit rate 3.4% among 400,000. AID 1347076; note: % is set by controls: 0 for no effect and ±100 for the full control effect; nearly all actives have a fitted effect of over 60% in size
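Potencies derive from concentration-effect curves fitted to normalized luminescence (CellTiter-Glo) of KB-V1 cells treated for 72 h at 37 degrees C in phenol-red-free DMEM containing 10% FBS.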
MCF10A rerep – inducers of DNA re-replication in MCF 10A breast cells; MCF 10A DNA re-replication, Hoechst nuclear intensity, 48 h; Potency, µM (titrated, usually from 46.1 µM), for the others: at the highest dose activity, positive = re-replication, hits mostly activators; hit rate 2.9% among 350,000; AID 624296; note: % of control where 0% means no effect; nearly all actives have a fitted effect of over 50% in size
HT1080 IDH1KD tx – kills HT-1080 cells with IDH1 knockdown; HT-1080 IDH1 knockdown viability, ATP luminescence, 48 h; Potency, µM (series often up to 46.1 µM), without a hit: at the top dose activity, negative = toxicity, most hits filed as cytotoxic; hit rate 2% among 360,000;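 note: 0% = DMSO wells and -100% = cell-free medium wells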
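CellTiter-Glo luminescence after 48 h compound exposure at 37 degrees C of IDH1-knockdown HT-1080 cells in 5% FBS RPMI. %Activity scaled between DMSO wells and cell-free media wells, with curves fitted and assigned curve classes.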
HT1080NT lethal – kills 2HG-producing HT-1080-NT fibrosarcoma cells | HT-1080-NT fibrosarcoma viability, CellTiter-Glo ATP luminescence, 48 h | Potency, µM (series often up to 46.1 µM), for inactives: at the highest dose activity, negative = less viability, usual class: cytotoxic | hit rate 1.6% among 360,000;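 note: NT is the 2HG producing partner of a matched IDH1 knockdown line; 0% = DMSO-treated cells and -100% = media-only wells without cells; nearly all actives have a fitted effect of over 55% in size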
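Fibrosarcoma NT cells, 750 per well in 5% FBS RPMI, were exposed to compound for 48 hours. Viability: CellTiter-Glo luminescence.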
KB-3-1 cytotox – kills parental KB-3-1 adenocarcinoma cells; Potency, µM (highest dose often 46.1 µM), most hits filed as cytotoxic; hit rate 1.4% among 400,000; AID 1347075; KB-3-1 viability, CellTiter-Glo ATP luminescence, 72 h; note: % is set by controls: 0 for no effect and ±100 for the full control effect; nearly all actives have a fitted effect of over 60% in size
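Cytotoxicity in the drug-sensitive parental line KB-3-1 was scored as loss of CellTiter-Glo luminescence following 72 h incubation with compound. Values come from curve fitting of normalized concentration-response data.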
* = called active by the depositor; i = inactive; ? = inconclusive; nt = not tested or not shown; [ ] = remark or other dose. Calls come from the whole dose curve; as a rule, active = well fitted curve in the direction sought with a large enough effect; inconclusive = small, poorly fitted or top-dose-only effect, or another doubt; inactive = no such curve, though single readings can be large; an effect the other way counts as inactive or inconclusive. Potency is the fitted concentration of half-maximal effect.

SMILES | SW480 rereplic | KB-V1 cytotox | MCF10A rerep | HT1080 IDH1KD tx | HT1080NT lethal | KB-3-1 cytotox
COc1ccc(/C=N\NC(=O)c2ccccc2F)cc1COc1ccc(F)cc1F | 11.6µM* | ? | ? | 2.31µM* | 2.31µM* | 5.17µM*
COc1ccc(-c2cn3nc(N4CCCC(C(=O)Nc5ccc(C)c(C)c5)C4)sc3n2)cc1 (centres undefined) | nt | i | nt | nt | nt | i
O=C1N/C(=N/NC(=O)c2cccc3ccccc23)S/C1=C\c1ccccc1OCc1ccccc1 | 5.0% | i | 23.1µM* | ? | ? | ?
COc1ccc(S(=O)(=O)N2CCC(N3CCN(Cc4ccc(F)cc4)C(=O)C3=O)CC2)cc1 | nt | i | nt | nt | nt | i
O=C(Cn1cnc2c(oc3nc4c(cc32)CCCC4)c1=O)Nc1cccc(Cl)c1 | ? | i | 18.4µM* | 0.3% | -24.7% | i
CC(=O)c1ccc(NC(=O)Nc2ncn(Cc3cccc(C)c3)n2)cc1 | -2.7% | 16.4µM* | -1.7% | 16.1% | -1.8% | i
CC(C)(C)C(=O)Nc1ccc(C(=O)OC2CCCCC2)cc1 | -1.3% | ? | 6.7% | ? | 12.6µM* | i
CC(NC(=O)c1ccc(F)cc1)C(=O)NC1=NCCS1 (centres undefined) | 6.51µM* | i | 3.2% | -5.9% | 8.6% | i
CCOc1ccc(N=C2SCCCN2C(=O)c2c(CC)noc2C)cc1 | -3.7% | nt | 2.6% | 7.2% | 4.9% | nt
COc1ccc(NC(=O)CSc2ncc3c(n2)-c2cc(Cl)ccc2N(Cc2ccccc2F)S3(=O)=O)cc1 | nt | i | nt | nt | nt | i
Cc1ccc(NS(=O)(=O)c2cccc(C(=O)NNC(=O)NC3CCCCC3)c2)c(C)c1 | 14.4% | i | 9.2% | -3.3% | -8.4% | i
Cc1noc(C)c1COc1ccccc1C(=O)N1CCN(c2cccc(Cl)c2)CC1 | ? | ? | 4.5% | 23.1µM* | 23.1µM* | ?
CCCCOc1ncnc2c1[nH]c1ccc(F)cc12 | -12.1% | 6.51µM* | ? | -5.2% | ? | 18.4µM*
Cc1nn(-c2ccccc2)c(C)c1/C=N/NC(=O)CSc1nnc(SCc2ccc(Cl)cc2)s1 | 14.7% | 2.31µM* | 16.5% | ? | -17.5% | ?
CN(Cc1cccc(F)c1)C(=O)c1cccc(S(=O)(=O)N2CCN(Cc3ccccc3)CC2)c1 | -1.6% | ? | 13.3% | -5.1% | -1.4% | ?
COCCNc1nc(NCC2CCCCC2)c2sc(-c3ccccc3)cc2n1 | nt | ? | nt | 18.4µM* | 18.4µM* | ?
Fc1ccc(CCn2c(Cn3c(-c4cnccn4)nc4ccccc43)nc3ccccc32)cc1 | nt | ? | nt | -13.7% | -21.2% | ?
C/C(=N\NC(=O)COc1ccc(C(C)(C)C)cc1)c1ccc(N2CCOCC2)cc1 | -81.4% | i | 9.2µM* | -24.8% | ? | i
O=C(Cc1ccccc1)Nc1nnc(SCC(=O)NC2CCCC2)s1 | -3.4% | i | -1.2% | -17.0% | -9.7% | i
OCC1CCN(Cc2cn(Cc3ccccc3)nc2-c2cc3ccccc3o2)CC1 | 21.9% | ? | 3.7% | ? | ? | i
O=C1c2cccc3c(N4CCCCC4)ccc(c23)C(=O)N1c1ccc(O)cc1 | 11.6µM* | i | 5.8µM* | -15.9% | 1.4% | i
O=C(c1cnc(N2CCOCC2)c2ccccc12)N1CCN(c2ccc(F)cc2)CC1 | nt | ? | nt | nt | nt | i
CC1(C)Cc2c(sc3nnn(CC(=O)Nc4ccccc4)c(=O)c23)CO1 | -16.2% | i | 1.7% | 0.9% | 0.5% | i
COCCN1C(=O)c2ccc(C(=O)Nc3nccs3)cc2C1=O | 1.16µM* | i | ? | 1.1%[9.24 µM] | -3.9% | i
Brc1cccc(-c2cnn3c(-c4ccccc4)cc(-c4ccccc4)nc23)c1 | nt | i | nt | nt | nt | i
Cc1cccc(-c2nc(S(=O)(=O)c3ccc(F)cc3)c(N3CCN(c4ccccc4)CC3)o2)c1 | nt | i | nt | nt | nt | i
O=C(Nc1cccnc1)c1ccc(COCC(F)(F)F)cc1 | -1.5% | ? | -0.3% | -3.7% | -14.0% | i
